From PubChem
Rows were chosen to be rich in hits. Some 22% of all compounds tested hit in one or more screens of this group.
CHX counter – counter-screen hit for Shiga toxin inhibitors, cycloheximide | cell reporter, cycloheximide protein synthesis inhibition counterscreen | max response, % | 300,000 compounds, 12% hits | AID 2314; in the data active = max response mostly above about 13%, no sharp cut-off; inactive = mostly below about 14%; note: read at 38.3 µM for the half of the compounds with a filed dose; 0% is about no effect
LmPK inh – blocks Leishmania mexicana pyruvate kinase activity; 290,000 compounds, 0.37% hits; purified LmPK, Kinase-Glo ATP luminescence, 1 h; Potency, µM (highest dose often 57.5 µM), for inactives: at the highest dose activity change, negative = inhibition, most hits filed as inhibitors; AID 1721; note: potency is the fitted concentration of half-maximal effect; % is set by controls: 0 for no effect and ±100 for the full control effect
Target sequence (Q27686 whole entry, looked up): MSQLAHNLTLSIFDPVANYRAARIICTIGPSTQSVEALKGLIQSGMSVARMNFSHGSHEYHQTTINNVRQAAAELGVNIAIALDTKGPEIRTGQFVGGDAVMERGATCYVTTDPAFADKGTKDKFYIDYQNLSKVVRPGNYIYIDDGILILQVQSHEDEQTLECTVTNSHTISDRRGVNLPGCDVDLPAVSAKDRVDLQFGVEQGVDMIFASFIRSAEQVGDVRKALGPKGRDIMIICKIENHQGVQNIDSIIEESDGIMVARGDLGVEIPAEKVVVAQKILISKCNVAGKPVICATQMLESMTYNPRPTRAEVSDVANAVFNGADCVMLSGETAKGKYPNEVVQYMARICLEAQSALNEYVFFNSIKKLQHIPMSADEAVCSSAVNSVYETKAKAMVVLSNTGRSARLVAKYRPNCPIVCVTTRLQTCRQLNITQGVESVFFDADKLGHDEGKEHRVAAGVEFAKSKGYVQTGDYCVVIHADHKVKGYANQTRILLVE
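ATP generated from ADP (0.1 mM) and PEP (0.5 mM) by 0.1 nM LmPK over 1 h at room temperature (pH 7.2 imidazole buffer) was detected by coupled luciferase luminescence. Values were normalized to uninhibited and no-enzyme wells.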
Pf growth 48h – P. falciparum growth inhibition at 48 hours (one generation). 310,000 compounds, 5.9% hits. AID 504832. Potency, µM (titrated, usually from 28.7 µM), for the others: at the highest dose activity change, negative = inhibition, hits mostly inhibitors. P. falciparum luciferase growth in erythrocytes, 48 h; note: potency is the fitted concentration of half-maximal effect; % is set by controls: 0 for no effect and ±100 for the full control effect
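First compound was added to culture medium, then infected red cells at 0.1% parasitemia and 2% hematocrit (final). After incubation at 37 C under 5% CO2, luciferase detection reagent was dispensed and light output recorded.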
Pf growth 96h – P. falciparum growth inhibition at 96 hour, primary screen for plastid delayed-death inhibitors; P. falciparum luciferase reporter growth, 96 h; Potency, µM (highest dose often 28.7 µM), inactives show at the top dose activity change, negative = inhibition, most hits filed as inhibitors; 320,000 compounds, 6.9% hits; note: potency is the fitted concentration of half-maximal effect; % is set by controls: 0 for no effect and ±100 for the full control effect
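Two-generation exposure (96 h) targets delayed-death phenotype. Reporter parasites carrying integrated firefly luciferase, in red cells at 2% hematocrit and 0.05% parasitemia final, kept at 37 C, 5% CO2; luminescence loss indicates inhibition.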
Shiga inhibitor – blocks Shiga toxin action in Vero cells; Vero cells, Shiga toxin protein synthesis inhibition reporter; inhibition, % at 38.7 µM; 290,000 compounds, 9.2% hits; in the data active = inhibition mostly above about 28%, no sharp cut-off; inactive = mostly below about 43%; note: 0% is about no effect
Numbers without * were called inactive; u = inconclusive; x = not tested or not shown; + = active, no number; [ ] = remark or other dose. Unless noted, calls come from the whole dose curve; as a rule, active = well fitted inhibition curve with a large enough effect; inconclusive = small, poorly fitted or top-dose-only effect, or another doubt; inactive = no such curve, though single readings can be large or run the other way.

SMILES	CHX counter	LmPK inh	Pf growth 48h	Pf growth 96h	Shiga inhibitor
Nc1nc(-c2cccnc2)nc2sc3c(c12)CCCC3	31*	-6%	14%	0%	89
Cc1ccnc(NS(=O)(=O)c2cc(C(F)(F)F)ccc2Cl)c1	-1	-1%	-25%	u	27
N#CC(C(=O)NC1CC1)c1nc2ccccc2nc1N1CCCC1 (stereo not given)	-4	-1%	0%	-3%	-13
Cc1ccc(-c2noc(CCC(=O)Nc3ccc4c(c3)OCO4)n2)cc1	2	1%	23%	2.3µM*	19
CCn1c(SCC(N)=O)nc2sc3c(c2c1=O)CCN(C)C3	-2	2%	1.3µM*	u	-13
O=C(C1CCCN(S(=O)(=O)c2ccc(Cl)cc2)C1)N(Cc1cccs1)C1CC1 (stereo not given)	-1	6%	13µM*	1%	13
COc1ccc(/C=N/NC(=O)c2cccc(COCC(F)(F)C(F)F)c2)cc1	-2	-6%	-10%	u	8
O=C(NC(=O)N1CCCCC1)c1ccccc1	14*	0%	0%	1%	20
Fc1cc2nc(-c3ccncc3)[nH]c2cc1F	24*	-8%	u	1.9µM*	71
CCOC(=O)N1CCc2c(sc3c2C(=O)NC(c2ccccc2)N3)C1 (stereo not given)	-1	-3%	-3%	-50%	-4
COc1ccccc1C(=O)Nc1cccc(-c2cn3ccsc3n2)c1	27*	0%	-9%	x	42*
COc1ccc(CNC(=O)c2ccccc2[N+](=O)[O-])cc1	-2	-2%	64%	161%	-7
COCc1cc(C)nc(SCC(=O)Nc2cccc3cccnc23)c1C#N	-3	-3%	15%	12µM*	-5
Cc1cccc(-n2c(CCc3ccccc3)nnc2SCC(=O)c2ccccc2)c1	9	-3%	-22%	u	10
COc1ccc(C(C)(C)C)cc1S(=O)(=O)n1ccnc1C	-1	0%	u	47%[1.15 µM]	-5
Clc1ccc(CNCCCSc2ncccn2)cc1Cl	2	2%	31%	u	1
N/C(=N\OC(=O)c1cccc([N+](=O)[O-])c1)c1cccnc1	26*	-5%	84%	87%	23
CC(C)(C)NC(=O)Cc1ccc(S(=O)(=O)N2CCCC2)s1	6	3%	u	x	-9
CC(C(=O)Nc1ccc([N+](=O)[O-])cc1Cl)N1CCN(S(=O)(=O)c2cccs2)CC1 (stereo not given)	x	x	12µM*	u	x
COCCN(C(=O)C1=COCCO1)c1c(N)n(CC(C)C)c(=O)[nH]c1=O	x	x	-1%	30%	x
COc1cc(/C=C/C(=O)c2ccc(NS(=O)(=O)c3ccc(C)cc3)cc2)cc(OC)c1O	-6	0%	12µM*	u	-15
Cc1cc(N/N=C2/CCCc3ccccc32)nc2ccccc12	54*	-4%	u	u	57*
C=CCOC(=O)C1=C(C)NC(SC)=C(C#N)C1c1cccs1 (stereo not given)	-5	1%	u	u	-20
O=C(Nc1ccc(F)cc1)N1CCN(c2nc3ccccc3s2)CC1	13	3%	u	-7%	19
CO/N=C/CC(=O)c1ccc([N+](=O)[O-])c(CS(=O)(=O)c2ccc(Cl)cc2)c1	2	-1%	15µM*	u	2
SMILES	CHX counter	LmPK inh	Pf growth 48h	Pf growth 96h	Shiga inhibitor
O=C(C1=C(O)C(=O)N(CC2CCCO2)C1c1ccc(Cl)cc1Cl)c1ccco1 (stereo not given)	12	-3%	-4%	23%	1
O=C(c1noc2c1CCCC2)N1CCc2c([nH]c3ccccc23)C1c1ccccn1 (stereo not given)	8.4*	8%	u	u	19
O=C(CN1CCN(c2ccccn2)CC1)N(c1ccccc1)c1ccc2ccccc2c1	-3	3%	12µM*	5.2µM*	-5
O=C(c1ccc(Cn2cc(Cl)c([N+](=O)[O-])n2)cc1)N1CCN(Cc2ccccc2)CC1	1	1%	32%	66%	24
COCCN(Cc1cc2cc3c(cc2nc1Cl)OCO3)C(=O)c1ccc(C)cc1	9	5%	u	23%	19
OCc1ccc2c(c1)c(-c1ccc3c(c1)OCCO3)c(-c1ccccc1)n2-c1ccccc1	x	x	u	4.7µM*	x
O=C(NC1CCCCCC1)c1cccc(COCC(F)(F)F)c1	22*	-15%	52%	-5%	+
Cc1cc(OC(=O)c2ccc(Cl)cc2Cl)c([N+](=O)[O-])c(=O)[nH]1	1	-2%	26%	45%	-3
COc1ccccc1-c1cc(C(=O)NC2CCCC2)no1	16*	3%	28%	228%	71*
C/C(=N\N1CCN(c2ccccc2)CC1)c1ccc(O)cc1	24*	8%	-16%	17%	45*
CCCN(CC(=O)Nc1cc(Cl)ccc1Cl)C(=O)c1ccc2n[nH]nc2c1	x	x	u	-25%	x
Cc1cccc(NC(=O)CCC(=O)N/N=C/c2ccc(O)cc2O)c1	-1	2%	u	u	2
c1coc(-c2nc(-c3ccco3)c(-c3ccco3)nc2-c2ccco2)c1	0	16%	-20%	103%	-2
Cn1nccc1C(=O)N1CCOCC1	-1	-1%	15%	-7%	-7
Nc1sc2c(c1C(=O)NCCc1ccccc1)CCC2	17	0%	13µM*	-11%	34
Cc1ccccc1-n1c(C)nnc1SCc1nc2ccccc2s1	33*	-3%	x	u	91*
Cn1cc(Br)c(C(=O)N/N=C/c2cc3c(cc2Cl)OCO3)n1	24*	-2%	72%	99%	55
O=C1NCCCC1C(=O)N/N=C/c1cccc(Cl)c1 (stereo not given)	11	-1%	u	16%	15
O=C(CCC(=O)Nc1ccccc1Cl)NNC(=S)Nc1ccccc1C(F)(F)F	-2	-4%	18%	2.1µM*	-11
COc1ccc(N(C(=O)c2ccccc2OC)C2C=CS(=O)(=O)C2)c(OC)c1 (stereo not given)	-6	0%	2%	11%	-8
O=C(CN1CCCC1)N1c2ccccc2C=Cc2ccccc21	-2	-9%	8%	-22%	14
CCC(CO)N=CC1=C(O)CC(c2ccccc2)CC1=O (stereo not given)	-3	8%	14%	46%	-7
CCOc1ccc(N(C(=O)CNC(=O)c2ccco2)C(C(=O)NC2CCCC2)c2cccnc2)cc1 (stereo not given)	-2	0%	15%	19%	15
Cc1ccc(CNc2ccc3c(c2)ncn3C(C)(C)C)cc1	40*	-4%	-21%	9%	133*
C[C@H]1O[C@H](O[C@H]2[C@H](O[C@@H]3CC[C@@]4(C)C(CC[C@]5(C)C4CC=C4[C@@H]6CC(C)(C)CC[C@]6(C(=O)O[C@@H]6O[C@H](CO)[C@@H](O)[C@H](O)[C@H]6O)CC[C@]45C)C3(C)C)O[C@H](C(=O)O)[C@@H](O)[C@@H]2O)[C@@H](O)[C@@H](O)[C@@H]1O (stereo not given in full)	x	x	13%	0%	x
Cc1ccc(C)c(NC(=O)COC(=O)c2ccc(S(=O)(=O)N3CCCCC3)cc2)c1	x	x	-3%	u	x
Cc1ccc(NC(=O)c2ccc(S(=O)(=O)N3CCC(C)CC3)cc2)cc1	-3	6%	10µM*	x	20
Cc1cc(N/N=C2\CC(C)CC(C)(C)C2)nc2ccccc12 (stereo not given)	35*	2%	u	u	27*
CCN(C(=O)COC(=O)/C=C/c1ccc(O)c(OC)c1)C1CCS(=O)(=O)C1 (stereo not given)	3	0%	-2%	4%	12
